Laboratory results from the supplement of paper PMC10338343.
± gives the standard deviation.

What follows are sequences tested on EfPiwi piRISC loaded with L1MC piRNA (26 nt) (assay: pre-steady-state target cleavage rate (min^-1); auxiliary factor: 500 nM Ephydatia muelleri Gtsf1; guide: L1MC piRNA 5'p-UAACUAAAUACUAUGCAAGCUGUAGG; MIWI and MILI are mouse PIWI proteins and EfPiwi is from a freshwater sponge; tags in brackets are library labels; higher = faster piRNA-guided slicing of the target).
Method: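 Cleave-'n-Seq: a library of target RNAs (target site in constant flanks) at […] was incubated with 1 nM active freshwater sponge Ephydatia fluviatilis Piwi piRISC (synthetic 5'-monophosphorylated piRNA guide) with or without 500 nM EmGtsf1 at 33 °C for 1 min to 16 h. Uncleaved targets were sequenced and the pooled three trials fitted to a burst-and-steady-state model to give the pre-steady-state cleavage rate (min^-1). Sequence is the target site only. Fits with R² ≤ 0 are excluded.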
With UCCUGCUACAGCUUGCAUAGUAUAAAGUUA the “pre-steady-state target cleavage rate” value was 0.00347 ± 0.0022.
In the case of UCCUCGUACAGCUUGCAUACUAUUUAGUUA, the “pre-steady-state target cleavage rate” value is reported as 0.0224 ± 0.0069.
UCCUGGAUGUGCUGCAUAGUAUUUAGUUA was tested, and the “pre-steady-state target cleavage rate” value was 0.00571 ± 0.0034.
For UCCUGGAACUCGUUGCAUAGUAUUUAGAAA, the “pre-steady-state target cleavage rate” value was 0.00502 ± 0.004.
With UCCUGCUACAGCUUGCAAAGUAUUUAGAUA the “pre-steady-state target cleavage rate” value was 0.00421 ± 0.0024.
In the case of UCCUCCAACAGCUUGCAUAGUAUUUAGUUA, the “pre-steady-state target cleavage rate” value is reported as 0.113 ± 0.032.
UCCUGGAACACGAUGCAUAGUAUUUACAAA was tested, and the “pre-steady-state target cleavage rate” value was 0.00408 ± 0.0037.
In the case of UCCUGGAUGUCGAACGAUACUAUUUUGUUA, the “pre-steady-state target cleavage rate” value is reported as less than 0.0001.
For UCCUGCUACAGCUUGGAUAGUAUUUUCAAA, the “pre-steady-state target cleavage rate” value was 0.00307 ± 0.0018.
UCCUGGUAGAGCUUGCAUAGUAUUUUGUUA was tested, and the “pre-steady-state target cleavage rate” value was 0.00292 ± 0.0029.
For UCCUGGUACGAGCUUGCAUAGUAUUUAGUUA, the “pre-steady-state target cleavage rate” value was 0.00873 ± 0.0027.
UCCUGCUACAGCUUGCUUAGUAUUUUCAAA was tested, and the “pre-steady-state target cleavage rate” value was 0.00321 ± 0.003.
UCCUGGAACAGCUUCCAUAGUAUUUAGAAA was tested, and the “pre-steady-state target cleavage rate” value was 0.00411 ± 0.0022.
In the case of UCCUCGUACAGCUUGCAUAGUAUUUAGAAA, the “pre-steady-state target cleavage rate” value is reported as 0.00711 ± 0.0033.
With UCCUGGAACAGGUUGGAUAGUAUUUAGUUA the “pre-steady-state target cleavage rate” value was 0.00375 ± 0.0014.
In the case of UCCUGGAUGUGCUUGCAUAGUAGUUUAGUUA, the “pre-steady-state target cleavage rate” value is reported as 0.0051 ± 0.0034.
With “UCCUGGAUCAGCUUGCAUAGUAUUUAGUUC [g2:g22:cont:t1C]” the “pre-steady-state target cleavage rate” value was 0.0501 ± 0.011.
With UCCUGGAUGUGCUUCCAUAGUAUUUAGUUA the “pre-steady-state target cleavage rate” value was 0.00277 ± 0.0019.
With UCCUGCUACAGGUUGCAAAGUAUUUAGUUA the “pre-steady-state target cleavage rate” value was 0.0385 ± 0.0096.
For UCCUCCUACAGCUUGGAUAGAAUUUAGUUA, the “pre-steady-state target cleavage rate” value was 0.00574 ± 0.0016.
In the case of UCCUGGAUCAGCUUGACAUAGUAUUUAGUUA, the “pre-steady-state target cleavage rate” value is reported as 0.014 ± 0.0043.
In the case of UCCUGCUACAGCUUGCAUAGUAUUAUCUAA, the “pre-steady-state target cleavage rate” value is reported as 0.00395 ± 0.0027.
UCCUCCUACAGCUUGCAUACGUAUUUAGUUA was tested, and the “pre-steady-state target cleavage rate” value was 0.0035 ± 0.0025.
UCCUGGAUGUCGUUGCAUAGUAGUUUAGUUA was tested, and the “pre-steady-state target cleavage rate” value was 0.0087 ± 0.005.
In the case of UCCUGGAUGUGCCUGCAUAGUAUUUAGUUA, the “pre-steady-state target cleavage rate” value is reported as 0.00933 ± 0.0036.
In the case of UCCUGGAUCAGCUUGCAUAGUAUUUAUGUUA, the “pre-steady-state target cleavage rate” value is reported as 0.0559 ± 0.02.
UCCUGGAUCAGCUAGCAUAGUAUUUAGUAA was tested, and the “pre-steady-state target cleavage rate” value was 0.00362 ± 0.0032.
For UCCUGGAUGAGCUUGCAUAGUAUUUAGAUA, the “pre-steady-state target cleavage rate” value was 0.00326 ± 0.0019.
For UCCUGCUCCAGCUUGCAUAGUAUUUAGUUA, the “pre-steady-state target cleavage rate” value was 0.0877 ± 0.024.
In the case of UCCUGGAUGUGCUUGCAUAGUAAUUAGAUA, the “pre-steady-state target cleavage rate” value is reported as 0.00395 ± 0.0024.
With UCCUCCUACAGCUACCAUAGUAUUUAGUUA the “pre-steady-state target cleavage rate” value was 0.00393 ± 0.0021.
In the case of UCCUGCUACAGCUAGCAAAGUAUUUAGUUA, the “pre-steady-state target cleavage rate” value is reported as 0.0328 ± 0.0098.
UCCUGGAUGAGCUUGCAUAGUAUUAAGUUA was tested, and the “pre-steady-state target cleavage rate” value was 0.00469 ± 0.0021.
In the case of UCCUCCAACUGCUUGCAUAGUAUUUAGUUA, the “pre-steady-state target cleavage rate” value is reported as 0.0183 ± 0.0064.
For UCCUCCUUCACCUUGCAUAGUAUUUAGUUA, the “pre-steady-state target cleavage rate” value was 0.0605 ± 0.021.
For UCCUGGAUGAGCUAGCAUAGUAUUAAGUUA, the “pre-steady-state target cleavage rate” value was 0.00293 ± 0.0024.
UCCUGGUACAUGCUUGCAUAGUAUUUAGUUA was tested, and the “pre-steady-state target cleavage rate” value was 0.0077 ± 0.0034.
UCCUGGAUGAGCUUGCAUAUUAUUUAGUUA was tested, and the “pre-steady-state target cleavage rate” value was 0.00658 ± 0.0032.
UCCUGGAACAGGUUGCAUAGUUUUUAGUUA was tested, and the “pre-steady-state target cleavage rate” value was 0.00366 ± 0.0018.
In the case of UCCUCCUAGUGCUUGCAUAGUAUUUAGAAA, the “pre-steady-state target cleavage rate” value is reported as 0.00361 ± 0.0021.
